Measurements from PubChem BioAssay (NCATS).
Records with an inconclusive call do not appear. Where a call stands in place of a potency, no number is given. Calls of active or inactive are those of the source. Unless noted, calls follow the shape of the dose curve; as a rule, active = well fitted curve in the direction sought with a large enough effect; inconclusive = small, poorly fitted or top-dose-only effect, or another doubt; inactive = no such curve, though single readings can be large; an effect the other way counts as inactive or inconclusive.

How the values were obtained:
[1] = target: Cytochrome P450 1A2 (Homo sapiens) (UniProt P05177); assay: p450-cyp1a2 (AID 410; calls by dose curve; also: potency is read from the fitted curve at half-maximal effect)
Summary of the method: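 O-Demethylation of luciferin 6' methyl ether by human CYP1A2 is monitored as luciferase luminescence. Substrate sits at Km (100uM); enzyme is 20nM. Values are scaled to 57 uM furafylline as maximal inhibition.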

[2] = target: Mitogen-activated protein kinase 10 (Mus musculus) (UniProt Q61831); assay: JNK3 AlphaScreen Assay (AID 530; active = well fitted curve in either direction with a large enough effect, not every such curve was filed as active;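 also: kinase came from lysate of stimulated human HepG2 cells; signal reports phosphorylation of biotinylated GST-cJun 1-79 at Ser73 with 10 µM ATP; series mostly up to about 57 µM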)
Summary of the method: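 Activity was read by AlphaScreen after JNK3-containing HepG2 lysate (cytokine pre-activated) phosphorylated biotinylated GST-cJun with 10 uM ATP at room temperature. Phospho-Ser73 cJun antibody with Protein-A acceptor beads provided detection.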

[3] = target: Cytochrome P450 3A4 (Homo sapiens) (UniProt P08684); assay: qHTS Assay for Inhibitors and Substrates of Cytochrome P450 3A4 (AID 884); also: nearly all actives have a fitted effect of over 50% in size; also: potency is read from the fitted curve at half-maximal effect
Summary of the method: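 Luminescent readout of luciferin produced by CYP3A4 (20 nM) dealkylation of Luciferin-PPXE, 25 uM (its KM). NADPH-driven reaction ran 60 min at RT after 10 min compound preincubation; data scaled to 57 uM ketoconazole as 100% inhibition.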

[4] = target: Cytochrome P450 3A4 (Homo sapiens) (UniProt P08684); assay: qHTS Assay for Activators of Cytochrome P450 3A4 (AID 885); also: nearly all actives have a fitted effect of over 65% in size
Summary of the method: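 Human CYP3A4 dealkylates Luciferin-PPXE to luciferin, which luciferase detection converts to light. Substrate was at its KM (25uM), buffer 200mM KPO4, reaction 60 min at RT.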

[5] = target: Cytochrome P450 2D6 (Homo sapiens) (UniProt P10635); assay: qHTS Assay for Inhibitors and Substrates of Cytochrome P450 2D6 (AID 891); also: potency is read from the fitted curve at half-maximal effect; nearly all actives have a fitted effect of over 60% in size
Summary of the method: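 Luminescent read-out of luciferin formed by 5 nM human CYP2D6 demethylating 30 uM Luciferin-ME EGE (Km level) over 60 min at room temperature after NADPH regeneration addition. Data normalized to full inhibition by 1.43 uM quinidine.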

[6] = target: Cytochrome P450 2C9 (Homo sapiens) (UniProt P11712); assay: qHTS Assay for Inhibitors and Substrates of Cytochrome P450 2C9 (AID 883); also: potency is read from the fitted curve at half-maximal effect; nearly all actives have a fitted effect of over 60% in size
Summary of the method: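 Human CYP2C9 (10nM) with Luciferin-H at 100uM (its KM) in 25mM KPO4; compound preincubated 10 min at 37C, then NADPH regeneration for 60 min at 37C. Luciferin read by luminescence after detection reagent; normalized to 57uM sulphaphenazole as full inhibition.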

[7] = target: Cytochrome P450 2C19 (Homo sapiens) (UniProt P33261); assay: qHTS Assay for Inhibitors and Substrates of Cytochrome P450 2C19 (AID 899); also: potency is read from the fitted curve at half-maximal effect; nearly all actives have a fitted effect of over 60% in size
Summary of the method: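 5 nM human CYP2C19 with 10uM Luciferin-H EGE (at KM) in 50mM KPO4, compound preincubated 10 min at 37C, then NADPH regeneration for 60 min at 37C. Luciferin read by luminescence after detection reagent; normalized to 57uM ketoconazole as full inhibition.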

[8] = target: 3',5'-cyclic-AMP phosphodiesterase 4B (Homo sapiens) (UniProt Q07343); assay: qHTS Assay for Inhibitors of PDE-IV (AID 607; active = well fitted activation curve with a large enough effect in the main read-out, with a control signal flat, not every such curve was filed as active)
Summary of the method: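 HEK293 ACTOne cells with CNG channel (1000/well), endogenous PDE4; membrane potential dye, compounds up to 22.9 uM final. Fluorescence Ex 535/Em 590; RO 20-1724 (100 uM final) as reference.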

Chain of Cytochrome P450 2C19 (Homo sapiens) (P33261 whole entry, looked up): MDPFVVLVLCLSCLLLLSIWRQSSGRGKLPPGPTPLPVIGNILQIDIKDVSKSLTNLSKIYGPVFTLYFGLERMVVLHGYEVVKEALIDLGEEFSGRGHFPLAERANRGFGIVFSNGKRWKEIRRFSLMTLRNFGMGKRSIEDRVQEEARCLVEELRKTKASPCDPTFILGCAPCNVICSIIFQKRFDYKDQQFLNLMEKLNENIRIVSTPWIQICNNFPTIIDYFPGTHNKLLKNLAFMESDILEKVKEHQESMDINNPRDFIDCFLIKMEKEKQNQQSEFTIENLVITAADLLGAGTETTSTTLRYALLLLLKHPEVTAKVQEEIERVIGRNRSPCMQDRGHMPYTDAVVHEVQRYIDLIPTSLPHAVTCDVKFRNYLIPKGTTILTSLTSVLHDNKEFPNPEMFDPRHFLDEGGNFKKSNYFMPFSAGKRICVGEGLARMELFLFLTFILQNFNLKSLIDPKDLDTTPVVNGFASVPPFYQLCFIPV
Chain of Cytochrome P450 2C9 (Homo sapiens) (P11712 whole entry, looked up): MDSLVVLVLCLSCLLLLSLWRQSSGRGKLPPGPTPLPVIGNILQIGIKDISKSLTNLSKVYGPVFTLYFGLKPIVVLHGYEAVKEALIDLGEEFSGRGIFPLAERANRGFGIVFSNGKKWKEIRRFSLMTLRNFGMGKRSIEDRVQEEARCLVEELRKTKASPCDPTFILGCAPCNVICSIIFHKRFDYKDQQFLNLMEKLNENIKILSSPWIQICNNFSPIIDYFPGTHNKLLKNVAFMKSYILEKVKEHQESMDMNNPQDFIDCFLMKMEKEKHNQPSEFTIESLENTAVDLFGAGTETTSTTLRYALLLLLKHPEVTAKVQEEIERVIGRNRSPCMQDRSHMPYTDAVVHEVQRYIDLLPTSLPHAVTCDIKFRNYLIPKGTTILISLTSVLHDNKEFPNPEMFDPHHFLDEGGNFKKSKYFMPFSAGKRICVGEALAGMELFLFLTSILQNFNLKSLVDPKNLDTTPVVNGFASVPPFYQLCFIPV
Chain of Cytochrome P450 2D6 (Homo sapiens) (P10635 whole entry, looked up): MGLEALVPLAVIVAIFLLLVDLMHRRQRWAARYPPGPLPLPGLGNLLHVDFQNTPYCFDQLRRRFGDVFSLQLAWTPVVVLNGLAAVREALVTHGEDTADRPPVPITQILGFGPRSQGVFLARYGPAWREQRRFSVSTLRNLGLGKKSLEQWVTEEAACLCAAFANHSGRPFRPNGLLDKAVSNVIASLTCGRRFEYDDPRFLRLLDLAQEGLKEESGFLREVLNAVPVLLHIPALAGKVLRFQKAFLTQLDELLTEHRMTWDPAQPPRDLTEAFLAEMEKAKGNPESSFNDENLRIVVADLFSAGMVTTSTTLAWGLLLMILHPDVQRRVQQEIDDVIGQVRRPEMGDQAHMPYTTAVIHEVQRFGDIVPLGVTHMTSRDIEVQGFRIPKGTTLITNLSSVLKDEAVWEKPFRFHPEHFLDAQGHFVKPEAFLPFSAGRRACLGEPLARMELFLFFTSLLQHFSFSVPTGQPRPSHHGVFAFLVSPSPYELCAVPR
Chain of Cytochrome P450 3A4 (Homo sapiens) (P08684 whole entry, looked up): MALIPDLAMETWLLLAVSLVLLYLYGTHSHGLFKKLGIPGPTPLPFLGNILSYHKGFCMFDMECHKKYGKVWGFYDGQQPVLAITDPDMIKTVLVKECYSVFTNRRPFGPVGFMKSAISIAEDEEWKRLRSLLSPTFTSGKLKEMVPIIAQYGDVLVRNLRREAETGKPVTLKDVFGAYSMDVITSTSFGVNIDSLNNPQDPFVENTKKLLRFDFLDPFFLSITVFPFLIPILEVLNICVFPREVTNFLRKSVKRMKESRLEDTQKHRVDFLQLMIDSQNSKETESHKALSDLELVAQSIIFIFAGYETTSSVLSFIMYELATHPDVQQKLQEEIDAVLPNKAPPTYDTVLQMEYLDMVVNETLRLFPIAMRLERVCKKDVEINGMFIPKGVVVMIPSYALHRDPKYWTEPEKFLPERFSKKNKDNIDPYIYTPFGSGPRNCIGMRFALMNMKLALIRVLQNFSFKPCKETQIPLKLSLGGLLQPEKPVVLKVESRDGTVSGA
Chain of Cytochrome P450 1A2 (Homo sapiens) (P05177 whole entry, looked up): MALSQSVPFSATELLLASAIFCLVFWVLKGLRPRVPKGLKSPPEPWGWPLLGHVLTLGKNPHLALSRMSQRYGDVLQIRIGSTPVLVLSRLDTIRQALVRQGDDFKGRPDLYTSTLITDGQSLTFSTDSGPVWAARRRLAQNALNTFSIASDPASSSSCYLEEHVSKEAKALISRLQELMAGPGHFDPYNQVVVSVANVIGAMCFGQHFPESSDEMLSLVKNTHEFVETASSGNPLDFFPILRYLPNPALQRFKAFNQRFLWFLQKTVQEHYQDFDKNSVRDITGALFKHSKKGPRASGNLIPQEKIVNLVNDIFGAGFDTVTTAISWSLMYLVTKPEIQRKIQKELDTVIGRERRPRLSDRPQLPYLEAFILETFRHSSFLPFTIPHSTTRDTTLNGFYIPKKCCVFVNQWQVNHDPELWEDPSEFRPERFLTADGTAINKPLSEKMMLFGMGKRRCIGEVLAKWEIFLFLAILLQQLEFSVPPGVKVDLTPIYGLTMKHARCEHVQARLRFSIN
Chain of 3',5'-cyclic-AMP phosphodiesterase 4B (Homo sapiens) (Q07343 whole entry, looked up): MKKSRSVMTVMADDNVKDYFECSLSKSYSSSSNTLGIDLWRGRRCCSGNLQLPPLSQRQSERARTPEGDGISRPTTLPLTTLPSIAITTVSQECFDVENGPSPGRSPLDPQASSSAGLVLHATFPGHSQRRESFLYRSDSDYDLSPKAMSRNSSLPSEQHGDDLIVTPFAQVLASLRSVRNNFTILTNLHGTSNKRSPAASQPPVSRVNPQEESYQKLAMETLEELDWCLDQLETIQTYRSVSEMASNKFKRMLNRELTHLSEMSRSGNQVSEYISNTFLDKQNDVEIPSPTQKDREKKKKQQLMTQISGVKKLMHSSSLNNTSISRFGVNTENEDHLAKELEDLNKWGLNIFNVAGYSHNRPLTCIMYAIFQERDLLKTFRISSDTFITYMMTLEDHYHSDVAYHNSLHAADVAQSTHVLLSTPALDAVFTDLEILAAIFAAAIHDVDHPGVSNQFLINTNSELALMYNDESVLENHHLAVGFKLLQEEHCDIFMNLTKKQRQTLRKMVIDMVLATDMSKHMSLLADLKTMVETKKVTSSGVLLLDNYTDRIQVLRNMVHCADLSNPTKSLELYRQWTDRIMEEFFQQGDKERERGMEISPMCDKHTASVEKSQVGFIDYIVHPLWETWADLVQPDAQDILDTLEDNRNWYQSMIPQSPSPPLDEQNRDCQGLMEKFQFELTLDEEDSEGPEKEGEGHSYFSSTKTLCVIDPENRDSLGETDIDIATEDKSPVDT

CCC/C=C(\CCC)C(NS(=O)(=O)CC12CCC(CC1=O)C2(C)C)c1ccc(C(=O)OC)cc1 (stereo unspecified)
Potency [1]: inactive | Potency [2]: inactive | Potency [3]: 3.98 µM (active) | Potency [4]: inactive | Potency [5]: 5.01 µM (active)

COC(=O)[C@@]1(Cc2ccc(OC)cc2)[C@@H]2C(=CC(=O)[C@H]2CC(=O)C(=O)N(C)C)CN1C(=O)c1ccccc1
Potency [1]: inactive | Potency [2]: inactive | Potency [4]: inactive

C[C@@H](C(=O)Nc1ccc2ccccc2c1)[C@@H]1C[C@@]1(C)[C@@H](NC(=O)c1cnccn1)c1ccccc1
Potency [1]: 12.6 µM (active) | Potency [2]: inactive | Potency [6]: 0.0631 µM (active) | Potency [4]: inactive

CCCC[C@@H]1C[C@H]1C(NC(=O)c1ccco1)c1ccc(-c2ccccc2)cc1 (stereo partly specified)
Potency [1]: 5.01 µM (active) | Potency [2]: inactive | Potency [6]: 3.16 µM (active) | Potency [4]: inactive

CCC/C=C(\CCC)C(NP(=O)(c1ccccc1)c1ccccc1)c1ccc(C(F)(F)F)cc1 (stereo unspecified)
Potency [1]: inactive | Potency [2]: inactive | Potency [3]: inactive

COC(=O)[C@@]1(Cc2ccc(F)cc2)[C@H]2c3cc(C(=O)N(C)C)n(Cc4ccc(C)c(F)c4F)c3C[C@H]2CN1C(=O)c1ccccc1
Potency [1]: inactive | Potency [2]: inactive | Potency [3]: 0.794 µM (active) | Potency [4]: inactive

CCCC[C@@H]1C[C@H]1C(NC(=O)c1ccc(C(F)(F)F)cc1)c1ccc(C(=O)OC)cc1 (stereo partly specified)
Potency [1]: 15.8 µM (active) | Potency [2]: inactive | Potency [3]: 5.01 µM (active) | Potency [4]: inactive

CC(C)c1cccc2nc3c(c([Si](C)(C)C(C)(C)C)c12)Cn1c-3cccc1=O
Potency [1]: 25.1 µM (active) | Potency [2]: inactive | Potency [4]: inactive

CCCC[C@@H]1C[C@H]1C(NC(=O)c1ccco1)c1ccccc1 (stereo partly specified)
Potency [1]: 2 µM (active) | Potency [2]: inactive | Potency [4]: inactive

CCC/C=C(\CCC)C(NC(=O)c1ccc(-c2ccccc2)cc1)c1ccc(C(=O)OC)cc1 (stereo unspecified)
Potency [1]: 0.631 µM (active) | Potency [2]: inactive | Potency [4]: inactive

COc1ccc2nc3c(c([Si](C)(C)C(C)(C)C)c2c1)Cn1c-3cccc1=O
Potency [1]: 0.794 µM (active) | Potency [2]: inactive | Potency [3]: 1.58 µM (active) | Potency [4]: inactive | Potency [5]: 2 µM (active) | Potency [7]: 2 µM (active)

CCC/C=C(\CCC)C(NP(=O)(c1ccccc1)c1ccccc1)c1ccc(-c2ccccc2)cc1 (stereo unspecified)
Potency [1]: 2.51 µM (active) | Potency [2]: inactive | Potency [3]: 3.98 µM (active) | Potency [4]: inactive | Potency [7]: 7.94 µM (active)

C#CCOC(=O)NC(/C=C/CCCC)c1ccccc1 (stereo unspecified)
Potency [1]: 15.8 µM (active) | Potency [2]: inactive | Potency [4]: inactive

COC(=O)c1ccc(C(NC(=O)c2ccco2)[C@]2(C)C[C@H]2C2CCCCC2)cc1 (stereo partly specified)
Potency [1]: inactive | Potency [2]: inactive | Potency [3]: 7.94 µM (active) | Potency [4]: inactive

CCCC/C=C/C(NC(=O)c1cccs1)c1ccccc1 (stereo unspecified)
Potency [1]: 1.58 µM (active) | Potency [2]: inactive | Potency [6]: 0.316 µM (active) | Potency [4]: inactive | Potency [7]: 1.58 µM (active)

S=C(Nc1ccccc1)Nc1ccccc1C#Cc1ccccc1
Potency [1]: 0.501 µM (active) | Potency [2]: inactive | Potency [6]: 3.98 µM (active) | Potency [4]: inactive | Potency [7]: 3.16 µM (active)

CCC/C=C(\CCC)C(NC(=O)c1cccs1)c1ccc(C(F)(F)F)cc1 (stereo unspecified)
Potency [1]: 3.16 µM (active) | Potency [2]: inactive | Potency [3]: 2.51 µM (active) | Potency [4]: inactive | Potency [7]: 0.316 µM (active)

COC(=O)c1ccc(C23CC2(C(NP(=O)(c2ccccc2)c2ccccc2)c2ccccc2)C3)cc1 (stereo unspecified)
Potency [1]: 15.8 µM (active) | Potency [2]: inactive | Potency [3]: 3.16 µM (active) | Potency [4]: inactive

COC(=O)[C@@]1(Cc2ccc(OC)cc2)[C@@H]2[C@@H](CC(=O)[C@H]2CC(=O)C(=O)N2CCCC2)CN1C(=O)c1ccccc1
Potency [1]: inactive | Potency [2]: inactive | Potency [3]: 0.794 µM (active) | Potency [4]: inactive

COC(=O)[C@@]1(Cc2ccccc2)[C@H]2c3cc(C(=O)N4CCCC4)n(C)c3C[C@H]2CN1C(=O)c1ccccc1
Potency [1]: 25.1 µM (active) | Potency [2]: inactive | Potency [3]: 3.98 µM (active) | Potency [4]: inactive | Potency [7]: 3.98 µM (active)

COC(=O)[C@@]1(Cc2ccc(F)cc2)[C@H]2c3cc(C(=O)N(C)C)n(Cc4ccc(C)o4)c3C[C@H]2CN1C(=O)c1ccccc1
Potency [1]: inactive | Potency [2]: inactive | Potency [3]: 2.51 µM (active) | Potency [4]: inactive

CC[C@@]1(O)C(=O)COc2c1cc1n(c2=O)Cc2c-1nc1cccc(C(C)C)c1c2[Si](C)(C)C
Potency [1]: 7.94 µM (active) | Potency [2]: inactive | Potency [4]: inactive

CCCC[C@@H]1C[C@H]1C(NC(=O)c1cccs1)c1ccc(-c2ccccc2)cc1 (stereo partly specified)
Potency [1]: 2 µM (active) | Potency [2]: inactive | Potency [6]: 1.58 µM (active) | Potency [4]: inactive

CCCC[C@H]1C[C@@H]1[C@@H]1N(P(=O)(c2ccccc2)c2ccccc2)[C@](CO)(c2ccccc2)CC12CC2
Potency [1]: inactive | Potency [2]: inactive | Potency [3]: 2 µM (active) | Potency [4]: inactive

c1ccc2c(c1)Cc1cc3ccccc3nc1-2
Potency [1]: 0.1 µM (active) | Potency [2]: inactive | Potency [6]: 10 µM (active) | Potency [4]: inactive | Potency [5]: 12.6 µM (active) | Potency [7]: 5.01 µM (active)

CCC/C=C(\CCC)C(NS(=O)(=O)c1cccs1)c1ccc(C(=O)OC)cc1 (stereo unspecified)
Potency [1]: 12.6 µM (active) | Potency [8]: inactive | Potency [6]: 2 µM (active) | Potency [4]: inactive | Potency [5]: 6.31 µM (active) | Potency [7]: 0.794 µM (active)

CCC/C=C(\CCC)C(NC(=O)Cc1ccccc1)c1ccc(C(=O)OC)cc1 (stereo unspecified)
Potency [1]: 15.8 µM (active) | Potency [3]: 3.98 µM (active) | Potency [4]: inactive | Potency [7]: 2.51 µM (active)

CCCC/C=C/C(NC(=O)c1ccccc1)c1ccccc1 (stereo unspecified)
Potency [1]: 3.98 µM (active) | Potency [4]: inactive

CCC/C=C(\CCC)C(NS(=O)(=O)c1ccc(Cl)cc1)c1ccccc1 (stereo unspecified)
Potency [1]: 12.6 µM (active) | Potency [6]: 2.51 µM (active) | Potency [3]: 7.94 µM (active) | Potency [4]: inactive | Potency [7]: 0.398 µM (active)

CCCCc1c2ccccc2nc2[nH]c3ccccc3c12
Potency [1]: 0.2 µM (active) | Potency [2]: inactive | Potency [4]: inactive

CC(C)c1cccc2cc3c(nc12)-c1cccc(=O)n1C3
Potency [1]: 0.501 µM (active) | Potency [2]: inactive | Potency [4]: inactive

CCC/C=C(\CCC)C(NS(=O)(=O)c1ccc(-c2ccccc2)cc1)c1ccc(C(=O)OC)cc1 (stereo unspecified)
Potency [1]: 6.31 µM (active) | Potency [7]: 1.26 µM (active)

COC(=O)[C@@]1(Cc2ccccc2)[C@@H]2C(=CC(=O)[C@H]2CC(=O)C(=O)N(C)C)CN1C(=O)c1ccccc1
Potency [1]: inactive | Potency [3]: 7.94 µM (active) | Potency [4]: inactive
